Here are results for 5 compounds from PubChem BioAssay (EPA / NIEHS).

Active and inactive are the calls of the source. How the source made its calls: active means hit-call score of the fitted dose curve at least 0.9, where 1 is the maximum; inactive means score below 0.9.

Assay [1] in a line: ATG_CRE_CIS: Attagene CIS-FACTORIAL HepG2 Assay for human cAMP Responsive Element (CRE) binding protein 3 (AID 2282926). As to conditions: HepG2 CRE cis-reporter, Attagene multiplexed mRNA; actives raise or lower the signal. A digest of the protocol: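 HepG2 cells transiently transfected with cis-element-driven multiple reporter transcription units; CRE reporter mRNA measured 24 h after dosing by RT-PCR, 6-FAM labelling, HpaI digestion and capillary electrophoresis. Bidirectional fit versus DMSO baseline.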

In assay [2] the target is CCAAT/enhancer-binding protein beta (Homo sapiens) (UniProt P17676). The assay is described as follows: ATG_C_EBP_CIS: Attagene CIS-FACTORIAL HepG2 Assay for human CCAAT/Enhancer Binding Protein (C/EBP) beta (AID 2282927). The conditions noted are these: HepG2 Attagene cis-factorial transcription factor reporter; actives raise or lower the signal. In short, it runs like this:
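HepG2 transiently transfected with multiplexed reporter units under cis-regulatory promoters reporting endogenous C/EBPb activity. After 24 h exposure, reporter mRNA assayed by RT-PCR, fluorescent labelling, HpaI digestion and capillary electrophoresis; bidirectional fitting versus DMSO.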

Assay [3] can be described thus: ATG_DR4_LXR_CIS: Attagene CIS-FACTORIAL HepG2 Assay for human Liver X Receptor (LXR), DR4 submotif (AID 2282929). As to conditions: HepG2 Attagene DR4 cis-reporter, mRNA transcription; actives raise or lower the signal. In short, it runs like this:
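DR4 cis-reporter in HepG2, 24 h exposure. Detection: RT-PCR, 6-FAM labelling, CE fragment analysis. Endpoint fitted bidirectionally, DMSO = baseline.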

Assay [4] is described as follows: ATG_AP_2_CIS: Attagene CIS-FACTORIAL HepG2 Assay for human Activator Protein 2 (AP-2) (AID 2282932). As to conditions: HepG2 AP-2 cis-reporter, Attagene transcription factor profiling; actives raise or lower the signal. A digest of the protocol: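 HepG2 cells transiently transfected with cis-element reporter units and exposed for 24 h. Reporter mRNA measured by RT-PCR, FAM labelling, HpaI digestion and capillary electrophoresis. Changes in either direction fitted relative to DMSO.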

Assay [5] in a line: ATG_BRE_CIS: Attagene CIS-FACTORIAL HepG2 Assay for human Bone Morphogenetic Protein (BMP) Response Element (BRE) (AID 2282933). The conditions noted are these: HepG2 BMP response element reporter, Attagene transcription factor profiling; actives raise or lower the signal. A digest of the protocol:
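HepG2 cells transiently transfected with CIS reporter units (endogenous TF activity, BMP response element), dosed 24 h. Reporter mRNA quantified by RT-PCR, fluorescent labelling and capillary electrophoresis; bidirectional fit vs DMSO baseline.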

Assay [6] has as its target Transcription factor E2F1 (Homo sapiens) (UniProt Q01094). The assay is described as follows: ATG_E2F_CIS: Attagene CIS-FACTORIAL HepG2 Assay for human E2F Transcription Factor 1 (AID 2282935). As to conditions: HepG2 Attagene cis-reporter, E2F reporter RNA transcripts; actives raise or lower the signal. A digest of the protocol:
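Endogenous E2F1 activity read through cis-promoter reporter units transfected into HepG2. After 24 h compound treatment, reporter mRNA measured by RT-PCR, HpaI digestion and capillary electrophoresis. Bidirectional fit versus DMSO.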

Assay [7] can be described thus: ATG_EGR_CIS: Attagene CIS-FACTORIAL HepG2 Assay for human Early Growth Response 1 (EGR1) (AID 2282938). As to conditions: HepG2 Attagene CIS-FACTORIAL EGR reporter mRNA; actives raise or lower the signal. A digest of the protocol: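 Endpoint derived by bidirectional fitting versus DMSO vehicle. Method: cis-promoter reporter units transfected into HepG2, 24 h dosing, RNA isolation, RT-PCR with 6-FAM primer extension and HpaI digestion, then capillary electrophoresis fluorescence detection.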

The nature of assay [8]: ATG_M_19_CIS: Attagene CIS-FACTORIAL HepG2 Assay for M19 Transcription Factor (Internal Marker) (AID 2282939). The conditions noted are these: HepG2 Attagene CIS-FACTORIAL M19 internal marker reporter; actives raise or lower the signal. In short, it runs like this: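 HepG2 cells transiently transfected with cis-regulated multiplexed reporter units, dosed 24 h. Reporter mRNA quantified by RT-PCR and capillary electrophoresis; internal background marker fitted bidirectionally versus DMSO.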

A short description of assay [9]: ATG_Ets_CIS: Attagene CIS-FACTORIAL HepG2 Assay for human Erythroblast Transformation Specific (ETS) (AID 2282941). As to conditions: HepG2 ETS cis-reporter transcription, actives raise or lower the signal. In short, it runs like this:
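Steps: transfect HepG2 with multiple reporter units; treat compound 24 h; isolate RNA, DNase-treat, reverse-transcribe; PCR-amplify, label with 6-FAM, digest with HpaI; separate by capillary electrophoresis. Activity fitted both directions versus DMSO.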

In assay [10] the target is Hepatocyte nuclear factor 3-beta (Homo sapiens) (UniProt Q9Y261). In words: ATG_FoxA2_CIS: Attagene CIS-FACTORIAL HepG2 Assay for human Forkhead box A2 (FOXA2) (AID 2282942). The conditions noted are these: HepG2 cis-reporter transcription factor activity, 24 h; actives raise or lower the signal. A digest of the protocol:
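Measured: reporter mRNA induction or loss in HepG2 transiently carrying multiple cis-regulated reporter units, 24 h after dosing. Quantified by RT-PCR plus capillary electrophoresis, normalised to DMSO.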

Assay [11] can be described thus: ATG_FoxO_CIS: Attagene CIS-FACTORIAL HepG2 Assay for human Forkhead box O (FoxO) (AID 2282943). The conditions noted are these: HepG2 Attagene cis-reporter, FoxO element, mRNA; actives raise or lower the signal. A digest of the protocol:
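HepG2 cells transiently transfected with cis-element-driven reporter units report endogenous FoxO activity. After 24 h chemical exposure, reporter mRNA quantified by RT-PCR, fluorescent labeling, HpaI digestion and capillary electrophoresis; bidirectional fit versus DMSO.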

Assay [12] in a line: ATG_GATA_CIS: Attagene CIS-FACTORIAL HepG2 Assay for human GATA Binding Protein (AID 2282944). As to conditions: HepG2 GATA cis-element reporter, Attagene multiplex mRNA; actives raise or lower the signal. In short, it runs like this: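 HepG2 cells transiently transfected with multiplexed cis-element reporter units measure endogenous GATA activity; after 24 h compound exposure, reporter mRNA quantified by RT-PCR and capillary electrophoresis. Changes fitted in both directions vs DMSO.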

The nature of assay [13]: ATG_GLI_CIS: Attagene CIS-FACTORIAL HepG2 Assay for human Zinc Finger Protein GLI1 (AID 2282945). The conditions noted are these: HepG2, Attagene cis-factorial reporter mRNA, GLI element; actives raise or lower the signal. In short, it runs like this: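 Transiently transfected HepG2 cells report endogenous transcription factor activity via cis-element-driven reporter units. After 24 h compound exposure, reporter mRNA was measured by RT-PCR with capillary electrophoresis; bidirectional fitting against DMSO baseline.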

Assay [14] can be described thus: ATG_M_06_CIS: Attagene CIS-FACTORIAL HepG2 Assay for M06 Transcription Factor (Internal Marker) (AID 2282950). As to conditions: HepG2 Attagene CIS-FACTORIAL M06 internal marker reporter; actives raise or lower the signal. In short, it runs like this:
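Internal background marker within multiplexed cis-reporter HepG2 system. Cells transiently transfected, dosed 24 h; reporter mRNA measured by RT-PCR, HpaI digestion and capillary electrophoresis. Bidirectional fit relative to DMSO.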

Assay [15] concerns the target Hepatocyte nuclear factor 6 (Homo sapiens) (UniProt Q9UBC0). In words: ATG_HNF6_CIS: Attagene CIS-FACTORIAL HepG2 Assay for human Hepatocyte Nuclear Factor 6 (HNF6) (AID 2282952). The conditions noted are these: HepG2 Attagene cis-factorial HNF6 reporter transcription; actives raise or lower the signal. A digest of the protocol:
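HepG2 cells transiently transfected with cis-element-driven multiplexed reporter units measuring endogenous transcription factor activity. After 24 h exposure, reporter mRNA quantified by RT-PCR, FAM-labelled fragments and capillary electrophoresis; bidirectional fitting versus DMSO.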

Assay [16] can be described thus: ATG_MRE_CIS: Attagene CIS-FACTORIAL HepG2 Assay for human Metal Responsive Element (MRE) (AID 2282954). As to conditions: HepG2 MRE cis-reporter transcription, Attagene multiplex; actives raise or lower the signal. In short, it runs like this: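 HepG2 cells transiently transfected with cis-element-driven reporter units; mRNA measured 24 h after dosing. Reporter transcripts quantified by RT-PCR, FAM labelling, HpaI digestion and capillary electrophoresis; bidirectional fit versus DMSO.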

For assay [17], the target named is Paired box protein Pax-6 (Homo sapiens) (UniProt P26367). The assay is described as follows: ATG_Pax6_CIS: Attagene CIS-FACTORIAL HepG2 Assay for human Paired Box 6 (PAX6) (AID 2282956). The conditions noted are these: HepG2 CIS-FACTORIAL PAX6 reporter transcription, RNA readout; actives raise or lower the signal. A digest of the protocol: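 Transient MRTU transfection of HepG2 → compound exposure 24 h → TriZol RNA, oligo(dT) RT → PCR, 6-FAM primer extension, HpaI cut → capillary electrophoresis; activity fitted both directions against DMSO.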

Assay [18] is described as follows: ATG_PXRE_CIS: Attagene CIS-FACTORIAL HepG2 Assay for human Pregnane X Receptor Element (PXRE) (AID 2282957). The conditions noted are these: HepG2 Attagene CIS-FACTORIAL PXRE reporter, mRNA; actives raise or lower the signal. A digest of the protocol:
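HepG2 cells transiently transfected with cis-element-driven multiplexed reporter units; after 24 h chemical exposure, reporter mRNA measured by RT-PCR, 6-FAM labelling, HpaI digestion and capillary electrophoresis. Bidirectional fitting relative to DMSO.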

A short description of assay [19]: ATG_Sox_CIS: Attagene CIS-FACTORIAL HepG2 Assay for human SRY-box transcription factor (SOX) (AID 2282960). The conditions noted are these: HepG2 Attagene cis-factorial SOX reporter, mRNA; actives raise or lower the signal. In short, it runs like this:
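Gain- or loss-of-signal endpoint, fitted bidirectionally with DMSO as negative control. Based on reporter mRNA from transfected HepG2 cells harvested 24 h post-treatment and quantified via RT-PCR and capillary electrophoresis.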

In general, AC50 refers to the midpoint of the concentration-response curve, whichever way the signal moves.

Transcription factor E2F1 (Homo sapiens), sequence (Q01094 whole entry, looked up): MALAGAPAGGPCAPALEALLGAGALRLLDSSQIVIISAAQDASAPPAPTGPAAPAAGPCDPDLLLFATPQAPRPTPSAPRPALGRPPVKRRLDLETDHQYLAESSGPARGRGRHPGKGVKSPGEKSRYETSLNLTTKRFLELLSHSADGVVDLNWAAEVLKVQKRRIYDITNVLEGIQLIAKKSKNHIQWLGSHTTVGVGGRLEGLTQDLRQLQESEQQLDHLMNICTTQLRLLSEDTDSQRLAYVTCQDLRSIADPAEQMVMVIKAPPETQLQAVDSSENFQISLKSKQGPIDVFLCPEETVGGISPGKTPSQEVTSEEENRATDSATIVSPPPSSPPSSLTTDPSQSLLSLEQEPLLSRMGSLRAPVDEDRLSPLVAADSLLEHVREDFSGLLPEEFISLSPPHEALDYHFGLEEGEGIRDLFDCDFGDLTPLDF
Hepatocyte nuclear factor 6 (Homo sapiens), sequence (Q9UBC0 whole entry, looked up, the tested form may be a part): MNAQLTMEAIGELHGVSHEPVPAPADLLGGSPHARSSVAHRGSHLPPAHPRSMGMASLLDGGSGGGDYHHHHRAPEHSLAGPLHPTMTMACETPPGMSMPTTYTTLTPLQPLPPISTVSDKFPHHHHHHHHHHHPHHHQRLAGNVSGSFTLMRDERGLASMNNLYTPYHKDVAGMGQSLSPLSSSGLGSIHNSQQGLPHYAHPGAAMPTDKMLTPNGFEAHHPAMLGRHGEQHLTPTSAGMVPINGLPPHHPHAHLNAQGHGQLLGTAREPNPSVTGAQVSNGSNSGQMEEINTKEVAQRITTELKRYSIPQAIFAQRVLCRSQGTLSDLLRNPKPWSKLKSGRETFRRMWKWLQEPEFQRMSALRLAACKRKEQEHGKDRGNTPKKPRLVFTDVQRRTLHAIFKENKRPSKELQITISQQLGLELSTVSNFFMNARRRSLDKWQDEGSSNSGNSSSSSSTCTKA
Paired box protein Pax-6 (Homo sapiens), sequence (P26367 whole entry, looked up): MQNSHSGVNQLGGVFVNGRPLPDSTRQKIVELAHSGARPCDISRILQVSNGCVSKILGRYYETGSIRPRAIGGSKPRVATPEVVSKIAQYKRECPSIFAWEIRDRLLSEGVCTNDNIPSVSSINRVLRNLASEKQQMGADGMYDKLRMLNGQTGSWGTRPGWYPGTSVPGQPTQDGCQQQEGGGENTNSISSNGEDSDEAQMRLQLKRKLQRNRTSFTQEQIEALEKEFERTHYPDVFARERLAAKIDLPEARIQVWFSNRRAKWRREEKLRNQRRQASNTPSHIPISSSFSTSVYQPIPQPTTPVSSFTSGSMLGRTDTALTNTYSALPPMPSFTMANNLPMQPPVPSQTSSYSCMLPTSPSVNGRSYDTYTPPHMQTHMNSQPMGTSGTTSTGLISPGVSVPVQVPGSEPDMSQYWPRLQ
CCAAT/enhancer-binding protein beta (Homo sapiens), sequence (P17676 whole entry, looked up): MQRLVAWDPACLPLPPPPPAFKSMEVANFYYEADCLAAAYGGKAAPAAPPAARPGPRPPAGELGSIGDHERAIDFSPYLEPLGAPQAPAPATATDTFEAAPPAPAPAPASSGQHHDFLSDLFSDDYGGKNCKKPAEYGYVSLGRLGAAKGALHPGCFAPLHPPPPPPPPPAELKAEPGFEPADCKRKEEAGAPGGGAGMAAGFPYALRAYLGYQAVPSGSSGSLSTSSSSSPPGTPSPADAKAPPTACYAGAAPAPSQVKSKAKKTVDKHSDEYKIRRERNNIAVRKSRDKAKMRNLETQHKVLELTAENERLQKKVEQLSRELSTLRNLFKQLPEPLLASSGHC
Hepatocyte nuclear factor 3-beta (Homo sapiens), sequence (Q9Y261 whole entry, looked up): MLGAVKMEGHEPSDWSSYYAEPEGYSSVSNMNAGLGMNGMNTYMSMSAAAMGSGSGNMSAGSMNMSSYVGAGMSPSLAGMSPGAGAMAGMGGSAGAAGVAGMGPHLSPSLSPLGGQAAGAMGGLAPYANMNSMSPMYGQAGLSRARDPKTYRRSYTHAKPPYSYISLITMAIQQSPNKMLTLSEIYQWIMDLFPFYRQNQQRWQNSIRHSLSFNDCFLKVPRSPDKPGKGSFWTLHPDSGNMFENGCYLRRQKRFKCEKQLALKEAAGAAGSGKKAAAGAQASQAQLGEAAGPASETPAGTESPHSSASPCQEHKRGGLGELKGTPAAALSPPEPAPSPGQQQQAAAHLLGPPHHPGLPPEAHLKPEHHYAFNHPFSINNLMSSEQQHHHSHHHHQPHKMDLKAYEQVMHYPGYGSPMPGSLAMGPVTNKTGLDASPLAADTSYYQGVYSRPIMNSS

For the compound `CC1(C)C(=O)NC(=O)NC1=O`, the compound was called inactive in [1], in assay [2], in assay [3], in assay [4], in assay [5] and in [6]. For the same compound, the result in [7], in assay [8], in assay [9], in [10], in [11] and in assay [12] was inactive. The compound was called inactive in assay [13], in assay [14], in assay [15], in [16], in [17] and in assay [18]. Also, in assay [19], the compound was called inactive.
For `CCCCCCCCCCCCCCCC[N+](C)(C)C`, the AC50 in assay [1] is 48.9 µM (active); in [2], 24.1 µM (active); in assay [6], 24.2 µM (active); in assay [9], 100 µM (active); in assay [12] it was 26.6 µM (active); in [15], 100 µM (active). The half-maximal activity concentration (AC50) in assay [16] is 25.5 µM (active); in [18] it was 20.3 µM (active); in assay [19], 100 µM (active). For the same compound, the call in assay [3], in assay [4], in [5], in [7], in assay [8] and in [10] was inactive. The result in assay [11], in assay [13], in assay [14] and in assay [17] was inactive.
As for `CCCOC(=O)c1ccccc1C(=O)OCCC`, the compound was classed as inactive in assay [1], in [2], in assay [3], in [4], in [5] and in assay [6]. Further, the call in assay [7], in assay [8], in [9], in [10], in [11] and in [12] was inactive. Also, the result in assay [13], in assay [14], in assay [15], in assay [16], in [17] and in assay [19] was inactive. For the same compound, in assay [18], the concentration at half-maximal activity (AC50) is 28.9 µM (active).
In the case of `CC(=O)c1cc2c(cc1C)C(C)(C)C(C)CC2(C)C` (stereo not given), the concentration at half-maximal activity (AC50) in assay [1] was 72.4 µM (active); in [2], 108 µM (active); in assay [3], 26.1 µM (active); in [4], 158 µM (active); in assay [5], 26.5 µM (active); in [8], 128 µM (active). Also, the half-maximal activity concentration (AC50) in [13] is 75.5 µM (active); in assay [15], 171 µM (active); in assay [16], 43.8 µM (active); in assay [17] it was 100 µM (active); in [18] it was 2.25 µM (active). Besides, the compound was called inactive in assay [6], in [7], in assay [9], in assay [10], in assay [11] and in [12]. Also, the result in [14] and in [19] was inactive.
Turning to `O=C(O)c1cc[c]([Hg][Cl])cc1`, the call in assay [1], in [2], in assay [3], in assay [4], in assay [5] and in [6] was inactive. Further, the result in assay [7], in [8], in assay [9], in [10], in [11] and in assay [12] was inactive. In addition, the call in assay [13], in [14], in assay [15], in assay [17], in assay [18] and in [19] was inactive. In addition, in [16], the AC50 is 7.75 µM (active).
